GAA spleen mod = inhibits or activates alpha-glucosidase in human spleen homogenate; human spleen homogenate, 4-MU-alpha-glucoside fluorescence; Potency, µM (top dose mostly 79.9 µM), without a hit: at the top dose activity change, negative = inhibition, usual class: inhibitors; 240,000 tested, 0.006% active; AID 2112;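 note: potency is the fitted concentration of half-maximal effect; 0% = enzyme with vehicle and -100% = no enzyme basal signal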
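Human spleen homogenate (1 ug) incubated with compounds and 1 mM 4-methylumbelliferyl-alpha-D-glucopyranoside in pH 5.0 citrate/phosphate buffer, 37 C, 40 min. Stopped at pH 10; 4-MU fluorescence (Ex 365/Em 440 nm); AC50 by Hill fit.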
GAA glycogen = GAA glycogen-cleavage inhibition or activation; recombinant GAA, glycogen substrate, Amplex Red glucose oxidase fluorescence; Potency, µM (top dose mostly 76.4 µM), for the others: at the top dose activity change, negative = inhibition, hits mostly inhibitors; 300,000 tested, 0.38% active; AID 2100;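 note: potency is the fitted concentration of half-maximal effect; 0% = full enzyme reaction and -100% = no-enzyme basal signal; the screen sought inhibitors and activators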
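Natural-substrate format: glycogen cleavage by 4 nM human enzyme, glucose read by Amplex Red coupling (Ex 573, Em 610 nm). Normalized to enzyme and no-enzyme controls.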
aGal spleen mod = inhibits or activates alpha-galactosidase in human spleen homogenate. human spleen homogenate, 4MU-alpha-Gal fluorescence, 40 min. 240,000 tested, 0.008% active. P06280. Potency, µM (highest dose often 80 µM), for inactives: at the highest dose activity change, negative = inhibition, actives largely listed as inhibitors;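 note: potency is the fitted concentration of half-maximal effect; 0% = enzyme with vehicle and -100% = no enzyme basal signal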
Target sequence (P06280 32-429 limits assumed): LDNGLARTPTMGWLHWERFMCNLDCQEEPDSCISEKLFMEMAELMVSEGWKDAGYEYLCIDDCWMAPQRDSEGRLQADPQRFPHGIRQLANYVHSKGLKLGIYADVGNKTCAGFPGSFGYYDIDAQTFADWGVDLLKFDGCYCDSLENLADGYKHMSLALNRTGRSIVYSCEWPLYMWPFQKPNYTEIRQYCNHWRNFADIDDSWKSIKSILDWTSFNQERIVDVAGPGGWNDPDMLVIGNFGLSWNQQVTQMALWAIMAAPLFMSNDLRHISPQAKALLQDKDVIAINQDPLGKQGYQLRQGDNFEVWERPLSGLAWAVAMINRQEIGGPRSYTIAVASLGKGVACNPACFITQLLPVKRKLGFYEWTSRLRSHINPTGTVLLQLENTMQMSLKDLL
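Human spleen homogenate (1 ug) as enzyme source, 4-methylumbelliferyl-alpha-D-galactopyranoside 1 mM final, citrate/phosphate pH 5.0 with 0.01% Tween-20. Compounds 40 min at 37C, NaOH/glycine stop; fluorescence Ex 365/Em 440, Hill-fit AC50.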
GAA inhib = blocks human lysosomal alpha-glucosidase; P10253; AID 1466; Potency, µM (highest dose often 76.9 µM), without a hit: at the highest dose activity change, negative = inhibition, actives largely listed as inhibitors; purified human GAA, 4-MU-alpha-glucoside fluorescence; 200,000 tested, 0.005% active;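 note: potency is the fitted concentration of half-maximal effect; plate controls were uninhibited enzyme wells for no effect and no-enzyme background for full effect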
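Enzyme (4 nM final) mixed with compound (up to 77 uM), then 4-MU-alpha-D-pyranoside (400 uM final) added; 20 min at room temperature, pH 5.0. Reaction stopped at pH 10, fluorescence read, AC50 derived by Hill fit.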
GLA inh pH 4.5 = inhibitors of human alpha-galactosidase A at pH 4.5; P06280; purified enzyme, 4-MU-alpha-Gal fluorescence, pH 4.5; activity change, negative = inhibition, % at 105 µM; 230,000 tested, under 10 active; AID 1467;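 note: 0% = full activity with enzyme and -100% = basal without enzyme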
Numbers without * were called inactive; ? = inconclusive; · = no result shown; [ ] = dose if it differs, or a comment. Sampled rows, rich in hits. Any-hit rate of the full collection: about 0.4%. Calls come from the whole dose curve; as a rule, active = well fitted curve in the direction sought with a large enough effect; inconclusive = small, poorly fitted or top-dose-only effect, or another doubt; inactive = no such curve, though single readings can be large; an effect the other way counts as inactive or inconclusive.

SMILES	GAA spleen mod	GAA glycogen	aGal spleen mod	GAA inhib	GLA inh pH 4.5
COc1ccc(NC(=S)NNC(=O)Cn2nc([N+](=O)[O-])cc2C)cc1	3%	14µM*	3%	-6%	0
Cc1ccc2oc(C(=O)Nc3ccc(S(=O)(=O)Nc4ncccn4)cc3)cc(=O)c2c1	·	3%[76.3 µM]	·	·	·
CC(C)(C)C(=O)/C=C/Nc1ccccc1O	0%	14µM*	11%	2%	4
COc1ccc(CNc2nc(-c3ccccc3OC)nc3ccccc23)c(OC)c1	-20%	·	-5%	·	1
COc1ccc(C2=Nn3c(nnc3-c3ccc(OC)cc3OC)SC2)cc1	-1%	·	3%	·	·
CCOc1cc(/C=N/Nc2nn3cnnc3c3ccccc23)ccc1O	-1%	?	-1%	·	-4
Oc1ccc2ccccc2c1C1Nc2cccc3cccc(c23)N1	-1%	10µM*	1%	-4%	2
c1ccc(N2CCN(c3nc(-c4cccs4)nc4ccccc34)CC2)cc1	7%	-2%	2%	6%	3
Cn1c(-c2ccc3c(c2)OCO3)cnc1NCc1cccc(Cl)c1	-7%	18µM*	-8%	-3%	2
COc1ccc(NC(=S)Nc2ccc(N)c([N+](=O)[O-])c2)cc1	-8%	40µM*	-5%	-6%	-1
CC[C@H](C)[C@H](N)C(=O)N[C@H]1CCC(=O)NCC(C(=O)N[C@@H](Cc2ccc(O)cc2)C(=O)N[C@@H](CCCNC(=N)N)C(=O)N[C@@H](CC(C)C)C(=O)N[C@@H](CCCNC(=N)N)C(=O)N[C@@H](Cc2ccc(O)cc2)C(N)=O)NC(=O)[C@@H]2CCCN2C(=O)[C@@H](NC(=O)[C@@H](N)[C@@H](C)CC)CCC(=O)NCC(C(=O)N[C@@H](Cc2ccc(O)cc2)C(=O)N[C@@H](CCCNC(=N)N)C(=O)N[C@@H](CC(C)C)C(=O)N[C@@H](CCCNC(=N)N)C(=O)N[C@@H](Cc2ccc(O)cc2)C(N)=O)NC(=O)[C@@H]2CCCN2C1=O (stereo not given in full)	0%	·	-10%	·	·
Cc1cc(O)ccc1N=Cc1c(C(F)(F)F)[nH][nH]c1=O	3%	22µM*	-2%	-11%	3
COc1cc(O)c2c(c1)oc(=O)c1c3cc(O)c(O)cc3oc21	-10%	·	1%	·	·
CCOP(=O)(OCC)C(=Cc1cc(C(C)(C)C)c(O)c(C(C)(C)C)c1)P(=O)(OCC)OCC	0%	·	1%	·	·
CCOC(=O)Cn1cnc2c(nnn2-c2ccc(F)cc2)c1=O	·	50µM*	·	·	·
COc1ccc(-c2nc3c(c4c2C[C@H](c2ccccc2)OC4)CN(C(=O)Cc2cccs2)CC3)c(C)c1	-4%[17.4 µM]	·	-14%[17.5 µM]	·	-1
Nc1nonc1C(=O)N/N=C/c1ccc(-c2ccc(Cl)c(C(=O)O)c2)o1	-5%	-3%	-5%	-5%	-16
Cc1c(N=CC=Nc2c(C)n(C)n(-c3ccccc3)c2=O)c(=O)n(-c2ccccc2)n1C	-3%	-25%	16%	1%	8
CC1=NNC(=O)C1C(c1cccc(O)c1)C(C#N)C#N (stereo not given)	-2%	-13%	1%	·	-4
CCOC(=O)C1(Cc2ccccc2C(F)(F)F)CCN(C(C)CCn2cccn2)CC1 (stereo not given)	1%	4.5µM*	3%	?	0
COc1ccc(O)c(-c2c(-c3ccc(Cl)cc3)n[nH]c2C)c1	1%	10µM*	-5%	-8%	-7
COc1ccc([C@@H]2CC(=O)c3c(O)cc(O[C@@H]4O[C@H](CO[C@@H]5O[C@@H](C)[C@H](O)[C@@H](O)[C@H]5O)[C@@H](O)[C@H](O)[C@H]4O)cc3O2)cc1	3%	·	-2%	·	·
O=c1[nH][nH]c2cc(=O)n(-c3cccc(C(F)(F)F)c3)nc12	·	?	-1%	?	-2
CCn1nc(C)cc1Nc1ccccc1	-5%	14µM*	3%	-11%	-8
CN(C)c1ccc(N/C=C/C(=O)C(C)(C)C)cc1	-2%	?	-1%	-3%	4
SMILES	GAA spleen mod	GAA glycogen	aGal spleen mod	GAA inhib	GLA inh pH 4.5
Nc1n[nH]c2cc(=O)n(-c3cccc(C(F)(F)F)c3)nc12	-19%	32µM*	3%	-10%	-2
CCCCCCCCOc1c(OC)cc(/C=C/C(=O)N2CCN(c3ccc(C)c(C)c3)CC2)cc1OC	-7%	·	-17%	·	·
CC(=O)N1CCN(c2ccc(NCc3cccs3)cc2)CC1	0%	40µM*	6%	-9%	4
Cc1[nH]c2ccccc2c1/C=N/NC(=S)NC(C)C	4%	7.9µM*	6%	2%	-17
O=C(NNS(=O)(=O)c1ccccc1)c1cc2cc3ccccc3nc2s1	-6%	22µM*	2%	6%	-5
COCCn1c(NC(=S)NC(=O)C23CC4CC(CC(C4)C2)C3)cc(=O)[nH]c1=O	6%	-4%	2%	·	-4
COc1ccc2nc(C)cc(SCC(=O)N/N=C/c3ccc(O)c(O)c3)c2c1	0%	7µM*	5%	-12%	-7
CN(C)c1nc(-c2cccnc2)nc2ccccc12	-6%	·	28µM*	·	·
Nc1nc(N2CCN(c3ccc(Cl)cc3)CC2)n[nH]1	-14%	?	1%	10%	-15
Oc1ccc(/C=N/Nc2ncc(Br)cn2)c(O)c1	8%	28µM*	9%	-9%	-12
CCOC(=O)Nc1sc(NS(=O)(=O)c2ccc(C)cc2)nc1C	-2%	28µM*	-8%	?	8
CC[C@H](C)[C@H](NC(=O)[C@H](C)NC(=O)[C@H](Cc1cnc[nH]1)NC(=O)[C@@H]1CCCN1C(=O)CNC(=O)[C@H](CC(C)C)NC(=O)[C@H](CC(C)C)NC(=O)[C@H](Cc1ccc(O)cc1)NC(=O)CNC(=O)[C@H](C)NC(=O)[C@H](CO)NC(=O)[C@H](CC(N)=O)NC(=O)[C@H](CC(C)C)NC(=O)[C@@H](NC(=O)[C@H](Cc1c[nH]c2ccccc12)NC(=O)CN)[C@@H](C)O)C(=O)O	-12%	·	6%	·	·
CN(C)c1ccc2c(-c3ccccc3)c3ccc(=[N+](C)C)cc-3oc2c1	3%	·	11%	·	·
Cc1ccc2nc(-c3cccnc3)c(Nc3ccc(C(C)C)cc3)n2c1	·	-9%[76.3 µM]	·	·	·

High-throughput results: PubChem BioAssay, National Center for Advancing Translational Sciences (NCATS)
